High-throughput results: PubChem, National Center for Advancing Translational Sciences (NCATS)
A selection: hits, their analogues and other compounds. The true share with any hit is near 1.1%.
AmpC detergent: blocks E. coli AmpC beta-lactamase in detergent assay. AmpC hydrolysis of nitrocefin, absorbance 480 nm, 0.01% Triton. Potency, µM (highest dose often 114 µM), actives largely listed as inhibitors. 370,000 tested, 0.041% active. AID 485294; also: nearly all actives have a fitted effect of over 25% in size
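AmpC (5.3 nM in the dispensed reagent) in 20 mM phosphate pH 7.0 with 0.01% (detergent screen) or 0.0001% Triton X-100 was preincubated with compounds for 15 min at room temperature. Nitrocefin was then added from an 800 uM solution, and hydrolysis was followed at 480 nm.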
SARS PLpro yeast: SARS-CoV PLP inhibition in yeast. 330,000 tested, 0.19% active. Potency, µM (highest dose often 32.9 µM), usual class: activators. S. cerevisiae expressing SARS-CoV PLpro, growth rescue; calls by dose curve; also: nearly all actives have a fitted effect of over 55% in size
AmpC no deterg: inhibitors of E. coli AmpC beta-lactamase without detergent; P00811; AmpC nitrocefin hydrolysis, absorbance 480 nm, 0.0001% Triton; Potency, µM (series often up to 57.1 µM), actives largely listed as inhibitors; 330,000 tested, 0.52% active; AID 485341; also: nearly all actives have a fitted effect of over 20% in size
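AmpC (5.3 nM in the dispensed reagent) in 20 mM phosphate pH 7.0 with 0.01% (detergent screen) or 0.0001% Triton X-100 was preincubated with compounds for 15 min at room temperature. Nitrocefin was then added from an 800 uM solution, and hydrolysis was followed at 480 nm.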
Giardia FBPA inh-1: inhibitors of Giardia lamblia fructose-1,6-bisphosphate aldolase; 290,000 tested, 0.71% active; AID 2451; A8B2U2; Potency, µM (top dose mostly 59.6 µM), usual class: inhibitors; purified Giardia FBPA; also: nearly all actives have a fitted effect of over 55% in size
Target sequence (A8B2U2 whole entry, looked up): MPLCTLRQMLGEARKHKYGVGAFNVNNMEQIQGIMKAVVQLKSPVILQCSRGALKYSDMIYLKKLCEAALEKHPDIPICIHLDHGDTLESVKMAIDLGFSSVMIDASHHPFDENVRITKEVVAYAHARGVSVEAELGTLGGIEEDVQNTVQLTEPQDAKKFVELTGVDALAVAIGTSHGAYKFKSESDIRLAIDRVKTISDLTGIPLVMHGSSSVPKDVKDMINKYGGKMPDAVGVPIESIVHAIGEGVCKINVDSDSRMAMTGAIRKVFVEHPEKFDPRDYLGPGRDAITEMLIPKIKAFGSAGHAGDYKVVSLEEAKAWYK
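Giardia FBPA (40 nM reagent) was preincubated 10 min at RT with compound (up to 57.5 uM final), then substrate plus GAPDH/TPI/NAD/arsenate coupling system with diaphorase/resazurin was added; resorufin fluorescence (525/598 nm) was read after 20 min.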
Giardia growth: Giardia lamblia growth inhibition. shares compounds with Giardia FBPA inh-1. 1,500 tested, 5% active. AID 2785. Giardia lamblia trophozoite growth inhibition. Potency, µM (series often up to 57.5 µM), most hits filed as inhibitors;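 also: trophozoites exposed to compound for 48 h at 37 °C; nearly all actives have a fitted effect of over 70% in size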
Mammal cell tox: counter-screen for Giardia aldolase inhibitors: mammalian cell toxicity. shares compounds with Giardia FBPA inh-1. mammalian cell viability counter-screen, qHTS. Potency, µM (top dose mostly 57.5 µM), most hits filed as inhibitors. 1,500 tested, 4% active. AID 2786;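 also: Chinese hamster ovary cells used as mammalian cytotoxicity surrogate; viability measured as cellular ATP by luminescence; compound exposure lasted 48 h before reading; nearly all actives have a fitted effect of over 60% in size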
Giardia FBPA inh-2: confirmation of Giardia fructose-bisphosphate aldolase inhibitors; shares compounds with Giardia FBPA inh-1; purified Giardia aldolase enzyme activity, qHTS; Potency, µM (series often up to 57.5 µM), hits mostly inhibitors; 1,500 tested, 5% active; also: nearly all actives have a fitted effect of over 45% in size
Rabbit FBPA inh: selectivity test for Giardia aldolase inhibitors: rabbit aldolase | shares compounds with Giardia FBPA inh-1 | Rabbit muscle FBPA enzyme inhibition, selectivity counter-screen | Potency, µM (titrated, usually from 57.5 µM), usual class: inhibitors | 1,500 tested, 4% active; also: nearly all actives have a fitted effect of over 60% in size
Target sequence (P00883 whole entry, looked up): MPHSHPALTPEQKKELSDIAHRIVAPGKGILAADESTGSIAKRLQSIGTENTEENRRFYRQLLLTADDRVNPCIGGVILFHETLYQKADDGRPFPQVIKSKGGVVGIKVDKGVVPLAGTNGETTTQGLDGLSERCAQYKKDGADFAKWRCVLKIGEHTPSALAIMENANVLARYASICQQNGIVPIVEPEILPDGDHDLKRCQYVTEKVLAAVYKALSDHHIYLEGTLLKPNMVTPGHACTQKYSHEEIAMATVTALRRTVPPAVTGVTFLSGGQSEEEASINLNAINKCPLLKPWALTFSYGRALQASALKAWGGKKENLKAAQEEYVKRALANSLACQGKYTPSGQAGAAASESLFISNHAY
GAPDH coupling: GAPDH inhibition flagged for Giardia aldolase hits; Potency, µM (doses to about 57.5 µM), usual class: inhibitors; GAPDH coupling enzyme counterscreen, biochemical, qHTS; 1,500 tested, 6% active; shares compounds with Giardia FBPA inh-1; also: nearly all actives have a fitted effect of over 55% in size
Numbers stand for hits; i = inactive; ? = inconclusive; nt = no result given; [ ] = another dose, or the depositor's remark. Unless noted, calls follow the shape of the dose curve; as a rule, active = well fitted curve in the direction sought with a large enough effect; inconclusive = small, poorly fitted or top-dose-only effect, or another doubt; inactive = no such curve, though single readings can be large; an effect the other way counts as inactive or inconclusive.

SMILES	AmpC detergent	SARS PLpro yeast	AmpC no deterg	Giardia FBPA inh-1	Giardia growth	Mammal cell tox	Giardia FBPA inh-2	Rabbit FBPA inh	GAPDH coupling
CCN(Cc1nc2ccccc2c(=O)[nH]1)Cc1nc2cc(OC)c(OC)cc2c(=O)[nH]1	?	i	i	5.6µM	i	i	?	i	i
Fc1ccc(-n2c(=S)[nH]c3cccnc32)cc1	?	i	i	17.8µM	i	i	i	i	i
Cc1nnc(NC(=O)CN2CCN(Cc3ccc(F)cc3Cl)CC2)s1	i	i	i	3.16µM	i	i	i	i	i
O=C(O)CC/C(=N/Nc1ncc(C(F)(F)F)cc1Cl)C(=O)O	i	i	i	11µM	16µM	i	i	i	i
CC(=O)Nc1ccc2sc(NC(=O)CN3CCOCC3)nc2c1	?	i	i	4.47µM	?	i	i	i	i
Cc1ccc(Nc2cc(C)nn2-c2nc(C)cc(=O)[nH]2)cc1	?	i	i	i	?	2.9µM	i	i	i
NC1=NN=C(N2N=C(c3ccc(Br)cc3)CC2(O)C(F)(F)F)n2ncnc2C1 (configuration not stated)	i	i	i	?	i	i	i	i	i
O=C(CNCc1cccnc1)Nc1cc(C(F)(F)F)ccc1N1CCOCC1	i	i	i	7.92µM	?	i	i	i	i
S=c1nc[nH]c2nc[nH]c12	?	i	i	7.9µM	i	7.9µM	?	i	i
O=C(Nc1nc(-c2ccccn2)cs1)c1ccccc1-n1cnnn1	i	i	i	7.92µM	20µM	?	i	i	?
Cc1oc(C)c2c(=O)ccc3c(c12)OC(N)=C(C#N)C3c1ccccc1Cl (configuration not stated)	i	i	i	11µM	i	i	i	i	i
CC(C)c1ccc(S(=O)(=O)N2CCN(CC(=O)c3ccc(O)c(O)c3)CC2)cc1	?	i	i	13µM	i	?	?	i	i
CCC(C)c1ccc(NC(=O)CN(C)CC(=O)Nc2cccc(OC)c2)cc1 (configuration not stated)	i	i	i	16µM	?	i	i	i	i
CCN(CC#CCC(O)(c1ccccc1)c1ccccc1)C(C)C	i	i	i	i	nt	nt	nt	nt	nt
Cc1nnc(NC(=O)CN2CCN(Cc3ccccc3)CC2)s1	i	i	i	6.31µM	i[10.4 µM]	i	i	i	i
CC(C)C(=O)NC(=S)Nc1nnn(C)n1	i	i	i	3.2µM	?	i	i	i	i
Cn1nnc(NC(=S)NC(=O)c2cccs2)n1	i	i	i	2µM	i	i	i	i	i
Cc1cccc(-c2nc3scc(CCNS(=O)(=O)c4ccc(F)cc4C)n3n2)c1	i	nt	nt	nt	nt	nt	nt	nt	nt
Cc1ccc(F)cc1NC(=O)Cn1c(=O)nc(-c2ccccc2F)c2cc(Cl)ccc21	i	nt	nt	nt	nt	nt	nt	nt	nt
COc1ccc2[nH]c3c(=S)nc[nH]c3c2c1	i	i	i	i	nt	nt	nt	nt	nt
NS(=O)(=O)c1ccc(NC(=S)N2CCC(O)CC2)cc1	i	i	i	16µM	?	i	i	i	i
Cc1ccc(OCCCN2CCOCC2)cc1	?	i	i	20µM	?	i	i	i	i
COc1ccc(OC)c(S(=O)(=O)N(C)CC(=O)Nc2ccc3c(c2)OCO3)c1	i	i	i	i	nt	nt	nt	nt	nt
COc1cc(NC(=O)c2cc(-c3cccc(OC)c3)n[nH]2)cc(OC)c1	i	nt	nt	nt	nt	nt	nt	nt	nt
CN(C)S(=O)(=O)c1ccc(NC(=S)NC(=O)c2cccs2)cc1	i	i	i	18µM	i[10.4 µM]	i	i	i	i
SMILES	AmpC detergent	SARS PLpro yeast	AmpC no deterg	Giardia FBPA inh-1	Giardia growth	Mammal cell tox	Giardia FBPA inh-2	Rabbit FBPA inh	GAPDH coupling
COc1cc2nc(CN(C)Cc3nc4ccccc4c(=O)[nH]3)[nH]c(=O)c2cc1OC	i	i	i	?	nt	nt	nt	nt	nt
CN1CC[C@]2(C)c3cc(O)ccc3N(C)[C@@H]12	nt	nt	nt	1µM	i	i	2.2µM	3.2µM	3.2µM
Cc1cnc(NC(=O)CN2CCCCC2)s1	i	i	i	4.47µM	?	i	i	i	i
Nc1ccc(-c2c3ccc(=O)cc-3oc3cc(O)ccc23)cc1C(=O)O	?	i	i	i	nt	nt	nt	nt	nt
O=C(CN1CCN(Cc2ccc(F)cc2)CC1)Nc1nc2ccccc2s1	i	i	i	14.1µM	i	i	i	i	i
CNC(=O)Nc1ccccc1F	i	i	i	i	nt	nt	nt	nt	nt
Cc1ccc(C)c(N2CCN(CCCNC(=O)Cn3c(-c4cccs4)cc4ccccc43)CC2)c1	i	nt	nt	nt	nt	nt	nt	nt	nt
CCCn1nnc(NC(=S)NC(=O)CC)n1	i	i	i	5.6µM	?	i	i	i	i
Cc1ccccc1CNC(=O)c1cccc(NC(=O)N2CCSc3ncccc32)c1	i	nt	nt	nt	nt	nt	nt	nt	nt
O=C(NCCCN1CCN(c2cccc(Cl)c2)CC1)c1cnn(-c2ccc(F)cc2)c1-n1cccc1	i	nt	nt	nt	nt	nt	nt	nt	nt
Oc1ccc(NCc2ccccc2OCc2ccccc2Cl)cc1	i	nt	nt	nt	nt	nt	nt	nt	nt
O=C(NC(=S)Nc1ccc(S(=O)(=O)N2CCCC2)cc1)c1cccs1	i	i	i	?	nt	nt	nt	nt	nt
CC[C@H](C)[C@H](NC(=O)[C@H](CC(C)C)NC(=O)[C@H](CC(N)=O)NC(=O)[C@@H](NC(=O)[C@@H](N)Cc1ccc(O)cc1)[C@@H](C)CC)C(=O)N[C@@H](Cc1ccc(O)cc1)C(=O)N[C@@H](CCCN=C(N)N)C(=O)N[C@@H](CC(C)C)C(=O)N[C@@H](CCCN=C(N)N)C(=O)N[C@@H](Cc1ccc(O)cc1)C(N)=O	nt	nt	nt	i	nt	nt	nt	nt	nt
CN(CCCCCC(=O)/C=N/O)Cc1ccccc1	i	i	i	i	nt	nt	nt	nt	nt
Cc1oc2ccc(O)c(CN3CCCC3)c2c1C(=O)Nc1cccc(Cl)c1C	i	nt	nt	nt	nt	nt	nt	nt	nt
CCN(Cc1nc2ccccc2c(=O)[nH]1)Cc1nc2ccsc2c(=O)[nH]1	i	i	i	0.79µM	i	i	i	i	?
C=CCNC(=S)NS(=O)(=O)c1cccs1	?	i	i	5.61µM	i	i	i	i	i
COc1ccc(NC(=S)N2CCC(c3ccc(C)cc3)C2)cc1 (configuration not stated)	i	i	i	i	nt	nt	nt	nt	nt
COc1cc(OC)cc(C(=O)NC(=S)Nc2nnn(C)n2)c1	i	i	i	3.5µM	i	i	i	i	i
O=c1ccc2c(-c3ccccc3)c3ccc(O)cc3oc-2c1	i	i	i	14µM	?	i	i	i	i
Cc1ccc(NC(=S)N2CCC(c3ccc(C)cc3)C2)cc1 (configuration not stated)	i	i	i	15.8µM	i[10.4 µM]	i	i	i	i
CCOc1ccc(CCNC(=O)Cn2nc(-c3ccc(C)cc3)ccc2=O)cc1OCC	i	nt	nt	nt	nt	nt	nt	nt	nt
O=C(O)CCc1ncc(C(F)(F)F)cc1Cl	i	i	i	i	nt	nt	nt	nt	nt
CCCN1CCN(CC(=O)Nc2nc3ccccc3s2)CC1	i	i	i	?	nt	nt	nt	nt	nt
c1ccc(CN2CCN(C(c3ccccc3)c3ccccc3)CC2)cc1	i	i	i	i	nt	nt	nt	nt	nt
O=C(Nc1nc(-c2ccccn2)cs1)c1ccc([N+](=O)[O-])o1	i	i	i	nt	nt	nt	i	i	i
